Bioassay records (PubChem)
These entries were drawn from the full list.
aSyn 5UTR act: Activators via SNCA 5'UTR binding, MLPCN. alpha-synuclein 5'UTR reporter, activators screen. activity score, % (tested at 7.5 µM), hits read low. hit rate 7.1% among 300,000. AID 1814, 2009; in the data active = activity score below about -60%
The depositor's hits bear a star.

SMILES | aSyn 5UTR act
O=C(CSc1nnc(NC(=O)c2ccccc2F)s1)NCc1ccc(F)cc1 | -84*
CC(=O)c1cnc2cc(-c3ccc(Cl)cc3)nn2c1C | -95*
Cc1cc(C(=O)N/N=C2\CCCc3ccccc32)c(C)o1 | -126*
Clc1ccc(-c2csc(Nc3ccccc3)[n+]2Cc2ccco2)c(Cl)c1 | -269*
COc1ccc(C(=O)Nc2ccc3c4c(cccc24)CC3)cc1 | -84*
C[C@H](NC(N)=O)C(=O)Nc1ccc(OCc2ccccc2)cc1 | -92*
O=C(Nc1nc2c(s1)CCCC2)c1ccc(Br)s1 | -93*
O=c1c2ccc([N+](=O)[O-])c3cccc(c32)c2nc3ccccc3n12 | 79
Oc1ccccc1-c1nnc(COc2ccc(Cl)cc2Cl)o1 | -170*
Cc1ccc(C(=O)N/C(=C\c2ccc(-c3ccccc3[N+](=O)[O-])o2)C(=O)NCCCN2CCOCC2)cc1 | 71
CN1C2=CC=CC=CC2=[N+](C)C12C([N+](=O)[O-])=CC(=[N+]([O-])[O-])C=C2[N+](=O)[O-] (stereo unspecified) | -73*
C/C(=N/NC(=O)c1cnccn1)c1cccs1 | -65*
CN(C)c1ccc(/C=C/c2nc3ccccc3s2)cc1 | 81
Cc1nc(SCC(=O)c2cccs2)c2oc3ccccc3c2n1 | -134*
COC(=O)C1=C(CN2CCCc3ccccc32)NC(=O)NC1c1ccc(F)cc1 (stereo unspecified) | 79
COc1ccc2nc(N(CCN(C)C)C(=O)c3ccc4c(c3)OCCO4)sc2c1 | -72*
CC(=O)c1ccc(NC(=O)C2(c3ccccc3)CCOCC2)cc1 | -118*
COc1ccccc1NC(=O)c1c[nH]c2ccccc12 | -78*
Oc1c(C=Nc2ccc(Cl)cn2)sc2ccccc12 | -180*
CC1(C)CC(=O)c2sc(N3CCCCC3)nc2C1 | -91*
O=C(Nc1ccc2c(c1)CCC2)c1cccs1 | -145*
CCOC(=O)C1CCN(C(=O)c2cc(COc3ccc(OC)c4ccccc34)on2)CC1 | -124*
CC(C)(CO)NC(=O)c1ccc2nc(Cc3cccc(Cl)c3)oc2c1 | -102*
COc1ccc(NC(=O)C(=O)N/N=C\c2ccc(CNC(=O)C(=O)Nc3ccc(C)c(C)c3)o2)c(OC)c1 | 88
Cn1c(CN2CCCCC2)nc2cc(NC(=O)c3ccc(Cl)cc3)ccc21 | -66*
SMILES | aSyn 5UTR act
Cc1ccc(N/N=C2\CCS(=O)(=O)c3sccc32)cc1 | -89*
COc1cccc(-n2cc(-c3ccc(F)cc3)[nH]c2=S)c1 | -158*
CC(/C=C/c1ccccc1)=N\Nc1nc(C)cc(C)n1 | -96*
Cc1ccc(COc2ccccc2C(=S)N2CCCC2)cc1 | -76*
CC(C)(C)c1cc[n+](C2=C([O-])c3ccccc3C(=O)/C2=N\S(=O)(=O)c2ccccc2)cc1 | 84
Cc1cccc(Nc2nc3ccccc3s2)c1C | -181*
CCCCN=C(C)c1c(O)c2ccccc2oc1=O | -159*
Cc1nn(-c2ccccc2Cl)c(Cl)c1/C=N/Nc1nc2ccccc2s1 | 69
Cc1ccc(NC(=O)Nc2cccc([N+](=O)[O-])c2)nc1 | -113*
COc1cccc(CNc2nc3nc(C)c(Cl)c(C)n3n2)c1 | -95*
CC(=O)c1ccccc1OCCOCCOCCOc1ccccc1C(C)=O | 67
O=c1cc(COc2ccccc2[N+](=O)[O-])nc2sccn12 | -83*
Oc1ccc(/C=C/c2ccc3ccccc3n2)cc1 | 90
COC(=O)c1oc2ccccc2c1N | -63*
C(=C\c1ccc2ccccc2n1)/c1ccccc1 | 67
C/C(=N/NC(=O)c1ccc(C)s1)c1cccc(NC(=O)COc2ccc(Cl)cc2Cl)c1 | -126*
CCc1ccc(/C(C)=N\Nc2ccc([N+](=O)[O-])cc2)cc1 | -137*
Cc1onc(-c2ccccc2)c1C(=O)NC(=S)NNC(=O)c1ccccc1O | 63
Cc1ccc(-c2nc(C#N)c(NCc3ccco3)o2)cc1 | -145*
Cc1ccc(OCC(=O)Nc2ccc(-c3nc4ncccc4o3)cc2)c(C)c1 | -102*
O=C(N/N=C/c1ccc(N2CCOCC2)s1)c1ccccc1Cl | -116*
Clc1ccc(CSc2snnc2-c2ccccc2)c(Cl)c1 | -121*
O=C(NCCc1ccc(F)cc1)Nc1ccccc1 | -70*
CCCN1CCC(=O)N([C@H](CSc2ccccc2)CC(C)C)CC1 | -100*
CN(C)c1ccc(C(=O)c2ccc(N(C)C)c(N)c2)cc1N | -74*
SMILES | aSyn 5UTR act
CN(C)/C=C/C(=O)c1cnc(-c2ccccc2)s1 | -116*
Clc1ccc(/C=C/c2ncc[nH]2)c(Cl)c1 | -169*
CC1CCC(=O)N(CCSc2ccccc2)CC1 (stereo unspecified) | -116*
Cc1ccc(Nc2ncnc3c2oc2ccccc23)cc1 | -114*
S=C(Nc1ccc(Br)cc1)NC1CCCCC1 | -119*
CCOc1ccc(NC(=O)c2ccc(Br)o2)c([N+](=O)[O-])c1 | -129*
CCCCOc1ccc(CSc2nc(C)[nH]c2[N+](=O)[O-])cc1[N+](=O)[O-] | -65*
CCCc1cc(C(=O)Nc2cccc(C(C)=O)c2)no1 | -80*
Cc1cc(N)n2ncc(-c3ccccc3)c2n1 | -149*
Cc1cc(=O)[nH]c(N/N=C/c2sccc2C)n1 | -90*
CCOC(=O)c1csc(-c2ccc([N+](=O)[O-])cc2)n1 | -67*
C/C(=N\OC(=O)c1cccc(C)c1)c1sc(-c2ccccc2)nc1C | -147*
CC(=O)Nc1sc(NC(=O)c2ccc(Cl)cc2)nc1-c1cccs1 | -73*
Cc1ccc(-c2cc3nc(C)cc(NCc4ccco4)n3n2)cc1 | -157*
O=C(c1ccco1)n1c(=S)nc2ccccn21 | -172*
COc1ccc(-c2csc(Nc3ccc(C)cn3)n2)cc1OC | -120*
Cc1ccc(SCc2nc3ccccc3[nH]2)cc1 | -128*
O=C(Nc1ccc(S(=O)(=O)N2CCOCC2)cc1)c1ccc([N+](=O)[O-])o1 | -120*
CCS(=O)(=O)c1ncc(Cl)c(C(=O)Nc2ccc(S(=O)(=O)N3CCC(C)CC3)cc2)n1 | 65
Cc1ccc(-c2cc(C(=O)NCC3CCCO3)no2)cc1 (stereo unspecified) | -76*
Cc1nn(-c2ccccc2)c(Cl)c1/C=N/NC(=O)c1ccco1 | -106*
O=C(NC(=S)Nc1cccnc1Cl)c1ccco1 | -62*
Cn1c(-c2ccccc2)cnc1N | -122*
CCCCOc1cccc(C(=O)Nc2ccc(NC(=O)c3cccs3)cc2)c1 | 64
COC(=O)c1ccc(C2OCC(C)(C)CO2)cc1 | -135*
SMILES | aSyn 5UTR act
Cc1ccc(-c2csc(NC(=O)/C=C/c3ccco3)c2C(=O)O)cc1 | -79*
CN(C(=O)OC(C)(C)C)c1ccc(-c2nc3ccccc3s2)cc1 | 104
O=C1c2ccccc2C(=O)c2c1ccc1c(=O)n(-c3ccccc3)[nH]c21 | -110*
COc1cc(/C=N/NS(=O)(=O)c2ccc3ccccc3c2)ccc1OCc1ccc(C(=O)O)cc1 | 84
O=C1CCN(CCc2ccccc2)CCN1CCSc1ccccc1 | -69*
CC(=O)NCCc1nc2cc(NC(=O)c3ccc(F)cc3)ccc2n1C | -111*
Cc1ccc2c(c1)sc(=NC(=O)c1cccs1)n2C | 85
CCCc1cc(C(=O)NC2CCCCC2)no1 | -146*
CC(C)OC(=O)Nc1ccc2c(c1)N(C(=O)N1CCN(C)CC1)c1ccccc1CC2 | -62*
